For assay [1], the target named is Rap guanine nucleotide exchange factor 3 (Homo sapiens) (UniProt O95398). The assay can be described thus: Confirmatory qHTS for agonist of cAMP-regulated guanine nucleotide exchange factor 3 (EPAC1) (AID 1645881).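 Also: EPAC1 catalysed release of BODIPY-GDP from Rap1B seen as fluorescence loss; 100% = effect of cAMP agonist control; nearly all actives have a fitted effect of over 75% in size.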
In assay [2] the target is Rap guanine nucleotide exchange factor 4 (Homo sapiens) (UniProt Q8WZA2). Briefly: Confirmatory qHTS for agonist of cAMP-regulated guanine nucleotide exchange factor 4 (EPAC2) (AID 1645884).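 Also: nucleotide exchange releases bodipy-GDP from Rap1 and this lowers its fluorescence; % is scaled to controls: 0 for no effect and ±100 for the full control effect; nearly all actives have a fitted effect of over 65% in size.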
Assay [3] has the same target. The assay can be described thus: Confirmatory qHTS for antagonist of cAMP-regulated guanine nucleotide exchange factor 4 (EPAC2) (AID 1645885). Also: nearly all actives have a fitted effect of over 25% in size. Also: potency is read from the fitted curve at half-maximal effect. As to activity change, negative = inhibition: % is scaled to controls: 0 for no effect and ±100 for the full control effect.
For assay [4], the target named is Rap guanine nucleotide exchange factor 3 (Homo sapiens) (UniProt O95398). The assay can be described thus: Counterscreen qHTS for antagonist of cAMP-regulated guanine nucleotide exchange factor 3 (EPAC1) (AID 1645888). Also: % of control where 0% means no effect. The gist of the method: (§1)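 Measured: fluorescence of BODIPY-GDP bound to Rap1B, which falls as exchange proceeds. Conditions include 50 uM competing GDP, 5 and 30 min reads, and a later cAMP challenge for antagonist detection.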

Assay [5] shares this target. Briefly: Counterscreen qHTS for agonist of cAMP-regulated guanine nucleotide exchange factor 3 (EPAC1) (AID 1645889). Also: % of control where 0% means no effect; nearly all actives have a fitted effect of over 40% in size. The gist of the method: as §1
Assay [6] deals with Lysosomal acid glucosylceramidase (Homo sapiens) (UniProt P04062). The assay can be described thus: Glucocerebrosidase-p2 (AID 348; in the data active = potency below about 10 µM; also: potency is read from the fitted curve at half-maximal effect). As to conditions: purified GBA, blue fluorogenic substrate, 40 min. Put shortly:
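Compounds titrated from 0.6 nM upwards against 0.2 nM enzyme in pH 5.9 citric acid/KH2PO4, taurocholate, tween-20; blue fluorogenic substrate 80 uM, 40 min room temperature, stopped and read Ex 365/Em 440 for AC50.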

A short description of assay [7]: AP1 Signaling Pathway (AID 357; active = well fitted curve in either direction with a large enough effect, not every such curve was filed as active; also: % is scaled to controls: 0 for no effect and ±100 for the full control effect). The gist of the method:
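AP-1-bla ME-180 cells with beta-lactamase reporter under AP-1 response element, stimulated with EC50 EGF; compounds titrated, 5 hours at 37 degrees Celsius. CCF4 read at 460/530 nm ratio; positive and negative modulators judged by AC50.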

For assay [8], the target named is Cytochrome P450 1A2 (Homo sapiens) (UniProt P05177). The assay can be described thus: p450-cyp1a2 (AID 410; calls by dose curve; also: potency is read from the fitted curve at half-maximal effect). Put shortly:
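Inhibition was calculated relative to 57 uM furafylline (full inhibition). The reaction used human CYP1A2 at 20nM with Luciferin-ME at its Km, 100uM, driven by an NADPH-regenerating system for 60 min at room temperature.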

Assay [9] can be described thus: NFAT Signaling Pathway (AID 444; active = well fitted curve in either direction with a large enough effect, not every such curve was filed as active;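 also: carbachol stimulus at about its EC50 of 1 µM final; % is scaled to controls: 0 for no effect and ±100 for the full control effect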). The settings on record: Jurkat NFAT-bla M1, carbachol, beta-lactamase ratio, 5 h; at 7.69 µM (top of the series). The gist of the method:
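Jurkat cells carrying an NFAT-driven β-lactamase reporter and co-transfected muscarinic M1 receptor were treated with compound plus carbachol (1 uM final, an EC50 level) for 5 h at 37 °C. CCF4 loading followed for 1 h at RT; 460/530 nm ratio gave %activity.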

For assay [10], the target named is Glucocorticoid receptor (Homo sapiens) (UniProt P04150). The assay can be described thus: GR-GFP Redistribution (AID 450;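 active = compounds whose dose series gives a full or clear partial fitted curve of increased nuclear translocation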; also: potency is read from the fitted curve at half-maximal effect). As to conditions: U2OS GR-GFP nuclear translocation, laser cytometry, 2 h.
The target is the same in assay [11]. Briefly: GR-EFC Redistribution (AID 451; calls by dose curve; also: potency is read from the fitted curve at half-maximal effect). As to conditions: CHO-K1 GR-EFC translocation, beta-gal luminescence, 2 h. Put shortly: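 CHO-K1 cells stably expressing nuclear-localized β-gal enzyme acceptor and GR fused C-terminally to the enzyme donor fragment; ligand-driven nuclear translocation restores β-gal by complementation. Compounds titrated up to 46 uM final, 2 h at 37 °C; luminescence read.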

In assay [12] the target is Mitogen-activated protein kinase 10 (Mus musculus) (UniProt Q61831). Briefly: JNK3 AlphaScreen Assay (AID 530; active = well fitted curve in either direction with a large enough effect, not every such curve was filed as active;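 also: kinase came from lysate of stimulated human HepG2 cells; signal reports phosphorylation of biotinylated GST-cJun 1-79 at Ser73 with 10 µM ATP; % is scaled to controls: 0 for no effect and ±100 for the full control effect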). Put shortly:
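JNK3 came from HepG2 lysates pre-activated with IL-1beta and TNF-alpha and phosphorylated biotinylated GST-cJun (1-79) at 10 uM ATP, pH 7.6, room temperature. Compounds were titrated. AlphaScreen signal used anti-phospho-cJun (Ser73) antibody.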

For assay [13], the target named is 3',5'-cyclic-AMP phosphodiesterase 4B (Homo sapiens) (UniProt Q07343). Briefly: qHTS Assay for Inhibitors of PDE-IV (AID 607; active = well fitted activation curve with a large enough effect in the main read-out, with a control signal flat, not every such curve was filed as active; also: % of control where 0% means no effect). Put shortly:
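Cell-based read-out of cAMP via a modified cyclic nucleotide-gated channel and membrane potential dye (535/590 nm) in HEK293 cells expressing PDE4 endogenously. Compounds tested up to 22.9 uM final; 100 uM RO 20-1724 reference.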

The target in assay [14] is Guanine nucleotide-binding protein G(i) subunit alpha-1 (Homo sapiens) (UniProt P63096). Briefly: qHTS Assay for Inhibitors of RGS12 GoLoco Motif Activity (Green Fluorophore) (AID 879).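 Also: 0% = labeled peptide with Gαi1 and full inhibition = labeled peptide alone without protein; negative values mean loss of peptide binding seen as reduced polarization.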 The gist of the method:
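Fluorescence polarization assay: 50 nM Gαi1 with 10 nM FITC-labeled RGS12 GoLoco peptide in 10 mM Tris pH 7.5, 150 mM NaCl, 0.1 mM GDP, 0.05% NP40, 10 min at room temperature with compound.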

The target in assay [15] is Muscarinic acetylcholine receptor M1 (Rattus norvegicus) (UniProt P08482). The assay can be described thus: qHTS Assay for Antagonists of Acetylcholine Muscarinic M1 Receptor: Kinetic Measurement of Intracellular Calcium Response (AID 943).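 Also: Fluo-4 calcium signal as peak divided by basal fluorescence over 4 min; nearly all actives have a fitted effect of over 75% in size.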 The gist of the method:
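Intracellular calcium flux, recorded with Fluo-4 in a kinetic plate reader, served as signal; the response to carbachol at EC80 (100 nM final) was taken as maximal over minimal fluorescence after a 10 min compound pre-incubation in rat M1-CHO cells.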

Assay [16] has as its target Pyruvate kinase (Leishmania mexicana) (UniProt Q27686). Briefly: qHTS Validation Assay for Inhibitors of Leishmania Mexicana Pyruvate Kinase (AID 945).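 Also: 0% = DMSO only neutral control wells.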 The gist of the method:
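Mutant LmPYK (E451W), 0.2 nM, plus 0.5 mM PEP and 0.1 mM ADP in 50 mM imidazole pH 7.2 containing 0.01% Tween 20 and 0.05% BSA. Incubated 1 h at room temperature; luminescence via PKLight, normalized to DMSO.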

Assay [17] concerns the target Pyruvate kinase PKM (Homo sapiens) (UniProt P14618). The assay can be described thus: qHTS Assay for Activators of Human Muscle Pyruvate Kinase (AID 954; active = well fitted curve in the direction sought with a large enough effect, not every such curve was filed as active;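 also: 0% = uninhibited enzyme and -100% = no enzyme or full thiadiazolimine inhibition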). The gist of the method:
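Human PKM2 activity is measured as ATP generation, detected by luciferase-coupled luminescence. The enzyme (0.1 nM) acts on 0.5 mM PEP and 0.1 mM ADP for 1 h at ambient temperature; data are normalized to uninhibited and full-inhibition wells.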

The target of assay [18] is Alpha-galactosidase (Coffea arabica) (UniProt Q42656). Briefly: Counterscreen for Glucocerebrosidase Inhibitors: qHTS Assay for Coffee Bean alpha-Galactosidase at pH 4.5 (AID 957).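 Also: plate controls were enzyme alone for no effect and no enzyme for full effect.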 Put shortly:
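AC50 values derive from Hill-equation modeling of concentration-response data, normalized to no-enzyme and full-activity controls. The pH 4.5 citrate assay used 2 nM coffee bean enzyme and 80 uM fluorogenic substrate for 20 min.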

For assay [19], the target named is Alpha-galactosidase A (Homo sapiens) (UniProt P06280). The assay can be described thus: Counterscreen for Glucocerebrosidase Inhibitors: qHTS Assay for Human alpha-Galactosidase at pH 4.5 (AID 992). Also: 0% is about no effect. The gist of the method: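 Quantitative HTS: compounds tested from 0.7 nM up to 77 uM against 2 nM enzyme with 80 uM 4-MU alpha-D-galactopyranoside. The 20 min room-temperature reaction is stopped with 1M NaOH/1M glycine, pH 10.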

Assay [20] deals with alpha-glucosidase (Oryza sativa, rice) (UniProt Q653V4). The assay can be described thus: Counterscreen for Glucocerebrosidase Inhibitors: qHTS Assay for Rice alpha-Glucosidase at pH 5.0 (AID 997).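 Also: 0% = full activity with enzyme and -100% = basal without enzyme.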 Put shortly: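 Rice alpha-glucosidase (4 nM final) with 400 uM 4-methylumbelliferyl-alpha-D-glucopyranoside in citrate buffer pH 5.0, 20 min at room temperature, stopped at pH 10; fluorescence 365/440 nm, compounds 0.7 nM–77 uM, AC50 from Hill fits.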

In assay [21] the target is Alpha-galactosidase (Coffea arabica) (UniProt Q42656). The assay can be described thus: Counterscreen for Glucocerebrosidase Inhibitors: qHTS Assay for Coffee Bean alpha-Galactosidase at pH 5.9 (AID 998).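 Also: plate controls were uninhibited enzyme for no effect and no-enzyme basal signal for full effect.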 Put shortly:
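Green coffee bean enzyme (2 nM final) was incubated with compounds (0.7 nM–77 uM) and 4-methylumbelliferyl alpha-D-galactopyranoside (80 uM) in citrate buffer pH 5.9, 20 min at room temperature. High-pH stop; fluorescence 365/440 nm; AC50 from Hill fits.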

In assay [22] the target is DNA dC->dU-editing enzyme APOBEC-3G (Homo sapiens) (UniProt Q9HC16). The assay can be described thus: qHTS for inhibitors of Vif-A3G interactions: Validation (AID 588379). Also: 0% is about no effect. The gist of the method:
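HeLa cells stably expressing Vif and A3G-eYFP, 700 cells/well, incubated overnight at 37 deg C, then exposed to compound overnight at 37 deg C. Inhibition of Vif-mediated degradation read as increased yellow fluorescence (Ex 488/Em 500-530) by laser-scanning cytometry.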

Unmarked numbers belong to inactive results. Inconclusive results are not listed. Calls of active or inactive are those of the source. Unless noted, calls follow the shape of the dose curve; as a rule, active = well fitted curve in the direction sought with a large enough effect; inconclusive = small, poorly fitted or top-dose-only effect, or another doubt; inactive = no such curve, though single readings can be large; an effect the other way counts as inactive or inconclusive. Some results are limits rather than exact numbers.

These results are taken from PubChem BioAssay (NCATS).

Rap guanine nucleotide exchange factor 3 (Homo sapiens), sequence (O95398 whole entry, looked up): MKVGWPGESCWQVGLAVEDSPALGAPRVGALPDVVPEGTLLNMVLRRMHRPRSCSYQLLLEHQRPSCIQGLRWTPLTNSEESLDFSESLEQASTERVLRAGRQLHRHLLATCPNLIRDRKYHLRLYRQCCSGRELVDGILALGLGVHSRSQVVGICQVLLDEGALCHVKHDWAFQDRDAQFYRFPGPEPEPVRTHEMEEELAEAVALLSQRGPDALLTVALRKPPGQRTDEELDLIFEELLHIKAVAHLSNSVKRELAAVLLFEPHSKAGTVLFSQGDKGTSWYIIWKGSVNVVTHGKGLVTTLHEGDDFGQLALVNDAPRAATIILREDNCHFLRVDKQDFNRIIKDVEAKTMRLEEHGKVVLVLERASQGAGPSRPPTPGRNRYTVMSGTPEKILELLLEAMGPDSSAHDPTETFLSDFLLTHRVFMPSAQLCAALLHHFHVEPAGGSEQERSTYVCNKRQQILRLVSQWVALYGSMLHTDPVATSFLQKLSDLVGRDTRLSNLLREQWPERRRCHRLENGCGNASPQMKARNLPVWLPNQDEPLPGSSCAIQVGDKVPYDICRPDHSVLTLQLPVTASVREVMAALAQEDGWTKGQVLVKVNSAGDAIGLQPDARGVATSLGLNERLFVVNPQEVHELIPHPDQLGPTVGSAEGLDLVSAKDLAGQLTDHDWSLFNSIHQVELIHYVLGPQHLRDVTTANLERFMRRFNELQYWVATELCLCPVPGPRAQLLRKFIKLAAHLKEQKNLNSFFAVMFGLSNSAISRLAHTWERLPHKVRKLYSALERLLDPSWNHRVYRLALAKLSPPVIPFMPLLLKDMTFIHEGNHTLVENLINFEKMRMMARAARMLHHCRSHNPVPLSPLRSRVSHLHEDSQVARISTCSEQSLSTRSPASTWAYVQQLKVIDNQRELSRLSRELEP
Rap guanine nucleotide exchange factor 4 (Homo sapiens), sequence (Q8WZA2 whole entry, looked up): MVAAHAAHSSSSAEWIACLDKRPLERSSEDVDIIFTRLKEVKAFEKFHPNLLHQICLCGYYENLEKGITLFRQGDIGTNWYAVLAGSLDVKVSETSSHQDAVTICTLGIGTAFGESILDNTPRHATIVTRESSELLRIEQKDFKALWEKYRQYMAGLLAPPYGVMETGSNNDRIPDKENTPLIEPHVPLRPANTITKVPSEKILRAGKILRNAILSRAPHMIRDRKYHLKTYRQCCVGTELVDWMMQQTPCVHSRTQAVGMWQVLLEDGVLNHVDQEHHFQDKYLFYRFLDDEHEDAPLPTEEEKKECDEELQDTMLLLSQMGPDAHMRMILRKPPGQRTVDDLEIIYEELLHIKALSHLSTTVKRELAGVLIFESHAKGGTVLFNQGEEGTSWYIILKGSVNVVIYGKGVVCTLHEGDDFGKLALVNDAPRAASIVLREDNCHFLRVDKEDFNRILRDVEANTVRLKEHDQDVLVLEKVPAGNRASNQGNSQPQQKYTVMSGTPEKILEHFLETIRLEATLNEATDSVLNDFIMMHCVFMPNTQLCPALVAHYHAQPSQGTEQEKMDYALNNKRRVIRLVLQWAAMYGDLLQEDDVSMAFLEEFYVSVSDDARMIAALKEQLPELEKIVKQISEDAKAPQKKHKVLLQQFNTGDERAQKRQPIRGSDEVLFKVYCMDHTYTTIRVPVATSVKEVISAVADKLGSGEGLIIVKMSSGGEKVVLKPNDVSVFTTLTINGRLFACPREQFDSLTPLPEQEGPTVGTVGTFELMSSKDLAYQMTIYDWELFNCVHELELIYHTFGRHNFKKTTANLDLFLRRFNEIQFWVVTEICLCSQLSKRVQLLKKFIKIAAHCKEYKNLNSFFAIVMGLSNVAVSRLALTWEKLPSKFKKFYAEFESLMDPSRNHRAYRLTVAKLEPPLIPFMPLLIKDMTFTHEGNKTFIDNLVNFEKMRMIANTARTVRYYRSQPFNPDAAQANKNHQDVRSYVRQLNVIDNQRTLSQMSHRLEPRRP
Glucocorticoid receptor (Homo sapiens), sequence (P04150 whole entry, looked up, the tested form may be a part): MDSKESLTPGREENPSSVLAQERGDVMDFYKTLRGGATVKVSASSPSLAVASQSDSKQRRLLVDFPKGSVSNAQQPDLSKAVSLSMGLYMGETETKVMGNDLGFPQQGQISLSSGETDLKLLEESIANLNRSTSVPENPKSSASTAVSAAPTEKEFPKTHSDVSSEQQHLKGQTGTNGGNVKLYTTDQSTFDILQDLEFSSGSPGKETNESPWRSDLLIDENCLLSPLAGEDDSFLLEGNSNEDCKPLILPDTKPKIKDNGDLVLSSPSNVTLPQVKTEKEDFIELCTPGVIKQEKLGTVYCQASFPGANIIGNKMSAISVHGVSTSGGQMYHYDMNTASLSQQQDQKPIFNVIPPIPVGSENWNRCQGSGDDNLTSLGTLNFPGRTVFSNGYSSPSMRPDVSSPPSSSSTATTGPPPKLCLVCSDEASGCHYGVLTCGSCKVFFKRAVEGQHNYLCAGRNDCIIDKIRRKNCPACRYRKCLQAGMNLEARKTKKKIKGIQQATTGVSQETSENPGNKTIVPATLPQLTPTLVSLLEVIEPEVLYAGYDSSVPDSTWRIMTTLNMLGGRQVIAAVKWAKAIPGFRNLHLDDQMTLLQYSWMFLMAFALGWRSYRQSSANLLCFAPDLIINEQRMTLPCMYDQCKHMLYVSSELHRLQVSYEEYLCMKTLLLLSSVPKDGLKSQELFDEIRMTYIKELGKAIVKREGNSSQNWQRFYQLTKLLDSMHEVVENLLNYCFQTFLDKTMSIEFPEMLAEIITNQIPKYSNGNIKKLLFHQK
Alpha-galactosidase (Coffea arabica), sequence (Q42656 whole entry, looked up): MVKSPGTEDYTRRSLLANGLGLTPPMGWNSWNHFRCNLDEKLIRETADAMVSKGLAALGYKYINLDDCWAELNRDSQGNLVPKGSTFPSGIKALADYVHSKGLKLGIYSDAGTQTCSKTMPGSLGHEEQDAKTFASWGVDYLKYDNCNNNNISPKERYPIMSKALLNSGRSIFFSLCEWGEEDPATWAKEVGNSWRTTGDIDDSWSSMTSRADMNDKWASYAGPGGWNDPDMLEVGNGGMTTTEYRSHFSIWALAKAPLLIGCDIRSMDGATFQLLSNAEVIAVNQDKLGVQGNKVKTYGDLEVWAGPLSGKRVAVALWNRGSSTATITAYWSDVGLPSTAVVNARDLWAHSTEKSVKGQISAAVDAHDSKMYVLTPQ
Cytochrome P450 1A2 (Homo sapiens), sequence (P05177 whole entry, looked up): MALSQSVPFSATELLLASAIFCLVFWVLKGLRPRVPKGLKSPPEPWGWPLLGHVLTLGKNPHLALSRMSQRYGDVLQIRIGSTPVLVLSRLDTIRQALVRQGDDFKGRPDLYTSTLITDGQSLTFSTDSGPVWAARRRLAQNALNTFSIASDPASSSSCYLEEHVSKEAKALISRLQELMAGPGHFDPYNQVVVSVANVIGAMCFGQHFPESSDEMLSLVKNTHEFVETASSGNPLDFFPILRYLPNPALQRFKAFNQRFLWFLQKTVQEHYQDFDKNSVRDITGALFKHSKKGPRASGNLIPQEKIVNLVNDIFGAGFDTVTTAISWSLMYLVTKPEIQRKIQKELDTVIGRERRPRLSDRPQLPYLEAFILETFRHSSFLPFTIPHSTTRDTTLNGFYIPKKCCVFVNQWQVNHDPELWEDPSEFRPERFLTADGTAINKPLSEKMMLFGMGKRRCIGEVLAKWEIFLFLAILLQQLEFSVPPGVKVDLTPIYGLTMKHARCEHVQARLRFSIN
Pyruvate kinase PKM (Homo sapiens), sequence (P14618 whole entry, looked up): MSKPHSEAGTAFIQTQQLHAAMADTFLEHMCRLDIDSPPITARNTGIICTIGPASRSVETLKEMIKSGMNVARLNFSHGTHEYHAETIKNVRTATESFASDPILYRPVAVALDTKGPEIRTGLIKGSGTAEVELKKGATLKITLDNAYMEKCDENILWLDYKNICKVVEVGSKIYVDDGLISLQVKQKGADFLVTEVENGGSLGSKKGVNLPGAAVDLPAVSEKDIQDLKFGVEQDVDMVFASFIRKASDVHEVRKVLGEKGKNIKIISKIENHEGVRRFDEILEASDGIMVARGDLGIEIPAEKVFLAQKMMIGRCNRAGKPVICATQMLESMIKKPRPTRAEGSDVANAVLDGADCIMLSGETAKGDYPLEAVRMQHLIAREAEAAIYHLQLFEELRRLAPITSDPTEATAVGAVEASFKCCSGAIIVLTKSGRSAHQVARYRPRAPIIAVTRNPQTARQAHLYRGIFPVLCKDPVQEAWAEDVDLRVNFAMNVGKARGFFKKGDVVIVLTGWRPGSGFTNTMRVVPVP
Alpha-galactosidase A (Homo sapiens), sequence (P06280 whole entry, looked up): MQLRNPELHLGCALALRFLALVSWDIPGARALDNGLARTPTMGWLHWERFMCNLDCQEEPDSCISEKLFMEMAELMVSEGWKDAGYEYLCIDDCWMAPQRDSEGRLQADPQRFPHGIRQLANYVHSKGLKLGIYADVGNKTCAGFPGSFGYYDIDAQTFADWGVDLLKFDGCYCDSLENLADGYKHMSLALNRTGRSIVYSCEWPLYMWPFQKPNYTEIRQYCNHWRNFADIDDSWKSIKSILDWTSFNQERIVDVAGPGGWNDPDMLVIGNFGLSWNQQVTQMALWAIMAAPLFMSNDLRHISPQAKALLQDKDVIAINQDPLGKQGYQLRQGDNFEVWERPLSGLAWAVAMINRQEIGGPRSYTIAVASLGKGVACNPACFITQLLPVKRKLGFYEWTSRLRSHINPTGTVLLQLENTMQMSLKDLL
DNA dC->dU-editing enzyme APOBEC-3G (Homo sapiens), sequence (Q9HC16 whole entry, looked up): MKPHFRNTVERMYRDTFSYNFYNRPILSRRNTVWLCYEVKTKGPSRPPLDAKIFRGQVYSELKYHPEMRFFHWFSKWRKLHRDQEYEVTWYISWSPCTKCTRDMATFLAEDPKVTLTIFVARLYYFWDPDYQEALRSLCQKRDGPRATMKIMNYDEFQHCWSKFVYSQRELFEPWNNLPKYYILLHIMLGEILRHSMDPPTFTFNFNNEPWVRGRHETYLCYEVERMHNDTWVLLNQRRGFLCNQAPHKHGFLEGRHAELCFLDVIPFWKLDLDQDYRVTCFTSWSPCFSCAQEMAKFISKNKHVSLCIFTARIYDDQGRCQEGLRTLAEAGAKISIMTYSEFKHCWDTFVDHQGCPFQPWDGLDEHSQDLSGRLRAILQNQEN

`CC(=O)C1C2c3ccccc3OC1(C)N=c1s/c(=C/c3cn(C)nc3C)c(=O)n12` (stereo not given): the Potency entry in [1], in assay [2], in assay [3] and in assay [5] was “inactive” each time. Moreover, the call in [4] was inactive.

`Cc1ccccc1-c1nc(CN2C(=O)CN=C(c3ccccc3)c3ccccc32)c(C)o1`: the Potency entry in assay [1] and in assay [2] was “inactive” each time. In assay [4], the call was inactive.

As to `O=C1NC(=O)N(Cc2ccco2)C(=O)/C1=C/c1cccn1CCOc1ccccc1Cl`, the Potency result in assay [1], in assay [2], in assay [3] and in assay [5] was “inactive” throughout. Further, the molecule was called inactive in [4].

With `COc1cc(-n2c(=S)[nH]c3ccc(C)cc3c2=O)c(Cl)cc1Cl`, the Potency result in assay [1] is “inactive”. Moreover, the activation in assay [2] was 8.75% [at 17.1 µM, percent relative to cAMP agonist control]; in assay [5] it was 24.2% [at 30.8 µM]. Moreover, the activity change, negative = inhibition is -17.7% [at 12.7 µM] in assay [3] and -20.5% [at 30.8 µM] in [4].

For `O=C1NC(=S)NC(=O)C1=Cc1cccc2cc3ccccc3cc12`, the Potency in [6] is above 11.4 µM; in assay [8] it was 0.398 µM (active); in assay [10], above 46 µM; in assay [11] it was above 9.22 µM. Further, the outcome in assay [7] and in assay [4] was inactive. Further, the activity change, negative = inhibition in assay [9] is -8.51%; in assay [12], -7.37% [at 11.4 µM]. The Potency entry in assay [13], in assay [1] and in [2] was “inactive” in each case.

Regarding `CCCCCCC(C)(C)c1ccc([C@@H]2C[C@H](O)CC[C@@H]2CCCO)c(O)c1`, the results for the Potency in [10] and in assay [3] were above 46 µM and 35 µM (active), respectively. In addition, the molecule was classed as inactive in assay [14], in assay [17], in assay [18], in assay [19], in assay [20] and in [21]. In assay [22], the molecule was classed as inactive. Further, the Potency result in assay [15], in [16], in [1] and in assay [2] was “inactive” each time.

Consider `CCCCN1C(=O)/C(=C\c2ccco2)C(=O)N(CCc2ccccc2)C1=O`, for which the Potency result in [1], in assay [2], in assay [3] and in assay [5] was “inactive” in each case. The molecule was called inactive in [4].

Turning to `COP(=O)(/C=C(\Cl)c1ccccc1)/C=C(\Cl)c1ccccc1`, the Potency entry in [1], in assay [2], in assay [3] and in [5] was “inactive” in each case. Further, the molecule was called inactive in [4].

As for `Cn1cccc1/C=C1/C(=O)NC(=O)N(Cc2ccccc2)C1=O`, the Potency result in [1], in assay [2], in [3] and in [5] was “inactive” throughout. Besides, the molecule was classed as inactive in assay [4].

In the case of `CCOC(=O)c1c(-c2ccccc2)oc2ccc(OC(=O)N(C)C)cc12`, the Potency entry in assay [1], in assay [2], in assay [3] and in assay [5] was “inactive” each time. Also, the call in assay [4] was inactive.

For `O=C1NCN(c2ccccc2)C12CCN(C(c1cc3ccccc3o1)c1nnnn1C1CCCCC1)CC2` (stereo not given), the Potency result in assay [1], in [2] and in assay [5] was “inactive” in each case. Further, in assay [4], the molecule was classed as inactive.

Take `CCn1nc(/C=C/c2ccccc2)nc2c(=O)n(C)c(=O)nc1-2`: the Potency entry in [1], in assay [2] and in [5] was “inactive” throughout. Moreover, the result in assay [4] was inactive.

`O=C1NC(=O)N(Cc2ccc(F)cc2)C(=O)/C1=C\C=C\c1ccco1`: the Potency entry in assay [1] was “inactive”. In addition, the activation in assay [2] was 3.22% [at 17.1 µM, percent relative to cAMP agonist control]; in assay [5], 7.61% [at 30.8 µM]. Moreover, the activity change, negative = inhibition in assay [3] is -5.04% [at 12.7 µM]; in [4], 6.52% [at 30.8 µM].
